Bioassay records deposited in PubChem BioAssay by Broad Institute.
aSyn UTR act = Activators via SNCA 5'UTR binding, MLPCN; alpha-synuclein 5'UTR reporter, activators screen; 300,000 tested, 7.1% active; AID 1814; activity score, % (tested at 7.5 µM), hits read low; in the data active = activity score below about -60%
Hits are given with their value; 0 = inactive. The list is a sample of the results.

SMILES	aSyn UTR act
NC(N)=N/N=C/c1ccc(OCc2ccc(Cl)cc2)cc1	-66
c1ccc(NC2=Nc3ccccc3CS2)cc1	-201.2
CCCC(=O)N1CCc2cc(-c3nc(N)sc3C)ccc21	-208
COc1ccc(NC(=O)c2ccc(-c3ccccc3Cl)o2)cc1	-156.2
Cc1cc(C(=O)Nc2ccc3c(c2)OCO3)cs1	-233
COc1cccc(/C=N/NC(=O)c2cccc(N3CCCC3=O)c2)c1	-105
COc1cc(NC(=O)c2csc3c2CCCC3)ncn1	-153
C#Cc1ccc([C@@H]2C=C(C(=O)N3CCN(Cc4ccccc4)CC3)O[C@H](OCCCCO)C2)cc1	0
O=C(/C=C/c1ccc2c(c1)OCO2)c1ccc(F)cc1	-90
CSc1nc(N)nc(SCC(=O)c2ccc(C)cc2)c1C#N	-113
CCCC1CCc2c(sc(NC(=O)c3cccs3)c2C(N)=O)C1 (stereo unspecified)	-99
Cc1sc(NC(=O)c2ccco2)nc1-c1ccccc1	-95
CCOC(=O)c1ccc(NC(=O)c2n[nH]c(=O)c3ccccc23)cc1	-90
Clc1cccc2sc(N3CCCCC3)nc12	-109.4
COc1ccc(C(=O)Nc2ccccc2C(=O)Nc2ccncc2)cc1	-104.6
CCOC(=O)c1ccc(COC(=O)c2ccc(-c3nnc(-c4ccccc4)o3)cc2)o1	-91
CCC(C)NC(=O)Cn1c(COc2ccc(Cl)cc2Cl)nc2ccccc21 (stereo unspecified)	-122
Cc1nc(/N=C\N(C)C)sc1C(=O)Nc1ccccc1	-79
CCCCc1ccc(-c2ccc(C)cc2O)nc1	0
CCCCCN=C(N)N/N=C/c1c[nH]c2ccc(OC)cc12	0
CCOC(=O)C(C)Oc1cccc2c(=O)n(CC(=O)NCc3ccc4c(c3)OCO4)ccc12 (stereo unspecified)	0
CS(=O)(=O)c1ccccc1-c1nc(-c2ccc(C(F)(F)F)cc2)no1	-62.1
Cc1ccnc(NCc2cc(C)ccc2O)c1	-69
Cc1ccc(-c2ccc(C3C(C#N)=C(N)Oc4n[nH]c(C)c43)o2)cc1 (stereo unspecified)	-107.3
CCN1CCc2c(sc(NC(=O)C3COc4ccccc4O3)c2C(N)=O)C1 (stereo unspecified)	-96
SMILES	aSyn UTR act
Cc1ccccc1OCC(=O)NC1CCCCCCC1	-65
Cc1nc(-c2ccc(NC(=O)c3ccco3)cc2)cs1	0
O=c1cc(-c2ccccc2)[nH]c2nc3ccccc3n12	-89
Oc1ccccc1N=Nc1nc(-c2ccccc2)c(-c2ccccc2)[nH]1	0
Cc1ccccc1NC(=O)COc1ccc2c(c1)OC(C)(C)CC2=O	-88
CCc1ccc(NC(=O)c2noc3c2CCc2ccccc2-3)cc1	-95.3
COc1ccc2nc(-c3ccc(Cl)cc3)cc(C(=O)O)c2c1	-72
CC(=O)c1ccc(N2Cc3ccccc3/C2=N\C(=O)Nc2ccccc2)cc1	-98
Cc1cccc(NC(=S)NNC(=O)c2ccccc2Br)c1	-129
O=C(CC1CCCCC1)NCc1ccc(Cl)cc1	-69
O=C(COc1ccc(F)cc1Br)N1CCc2ccccc21	-86.0
O=[N+]([O-])c1ccc(-c2nc3ccc([N+](=O)[O-])cc3[nH]2)cc1	-143
COc1ccc2cc(C(=O)NCCc3ccccc3)[nH]c2c1	-172.1
COc1ccc(C(=O)N[C@H](C(=O)Nc2nc3ccccc3[nH]2)C(C)C)cc1	0
C/C(=N\NC(=O)COc1ccc(C(C)(C)C)cc1)c1cc2ccccc2o1	-109.3
Cc1cc(C(=O)N/N=C/c2cccs2)n[nH]1	-83
O=[N+]([O-])c1cc(-c2nc(-c3ccncc3)no2)cc([N+](=O)[O-])c1	-118
CC(C)c1cc2cc3ccc(=O)oc3cc2o1	-95.9
NC(=S)N=Nc1c(O)n(Cc2ccc(Br)cc2)c2ccccc12	0
CSc1cccc(NC(=O)N2CCCC(CNS(=O)(=O)Cc3ccccc3)C2)c1 (stereo unspecified)	-98
CCOc1ccc(NC(=O)Nc2ccc(Br)cn2)cc1	-105
O=C(CSc1cccs1)Nc1ccc(Cl)cc1	-115.7
COc1ccc(C(=O)Nc2ccccc2C(=O)N/N=C/c2cccc3ccccc23)cc1	-169.1
O=C(NC(=S)NCC1CCCO1)c1ccc(Br)o1 (stereo unspecified)	-108.4
COc1cccc(OC)c1-c1nn2c(-c3ccco3)nnc2s1	-77.9
SMILES	aSyn UTR act
Cc1ccc(OCC(=O)Nc2ccc3c(c2)OCO3)c([N+](=O)[O-])n1	-111
COc1cccc(NC(=O)CN(C)C(=O)C2CCN(C(=O)c3ccccc3C)CC2)c1	-97
Cn1c(CSc2ccccc2)c(C#N)c2ccccc21	-131
Cc1ccccc1/C=N/N1CCN(c2ccccc2)CC1	-131
CN(Cc1ccccc1)c1ncnc2c1cnn2-c1ccccc1	-169
CCc1ccccc1NC(=O)c1ccc(-n2c(C)ccc2C)cc1	-98
O=c1c([N+](=O)[O-])c(N2CCOCC2)c2ccccc2n1Cc1ccccc1	0
C/C(N)=C(/C#N)C(=O)COC(=O)c1cc2c(s1)CCC(C)C2 (stereo unspecified)	-73
CCc1ccc(NC(=S)Nc2cc(C(=O)O)ccc2N2CC3CC(C2)c2cccc(=O)n2C3)cc1 (stereo unspecified)	-113.6
CCCN1C=CC(=C/C=C(\C#N)C(=O)OCC)C=C1	-157.3
Cc1cc(C)n(-c2ccc(C(=O)NC3=NCCS3)cc2)n1	-110.3
COc1ccc(-c2[nH]ncc2CN2CCC(O)(c3ccc(Cl)cc3)CC2)cc1	0
CCCCc1c(C)nn(-c2nnc3c4ccccc4n(C)c3n2)c1C	-96
COc1ccc(C)c2sc(N(CCCN(C)C)C(=O)c3ccc(S(=O)(=O)N4CCc5ccccc5C4)cc3)nc12	0
O=C(Nc1ccc2c(c1)OCCO2)NC12CC3CC(CC(C3)C1)C2	-195
CC(C)OCCCNc1ncnc2c1[nH]c1ccccc12	-178
COc1ccc(/C=C2\N=C(c3ccccc3Cl)NC2=O)cc1	-124
O=c1/c(=C\c2cccnc2)sc2nc3ccccc3n12	-107
O=C(COc1ccccc1)Nc1cccc(-c2nc3cc4ccccc4cc3[nH]2)c1	-140
COC(=O)Nc1nc(-c2ccccc2)c(C(=O)c2ccccc2)s1	0
O=C(Nc1cccc2ncccc12)c1ccc(-c2ccc(Br)cc2)o1	-79
c1ccc2nc(SCc3cn4ccccc4n3)cnc2c1	-65.7
Cc1[nH]n(C(N)=S)c(=O)c1N=Nc1ccc(Br)cc1	-90.5
Cc1ccc2nc(-c3ccc(NC(=O)CN4C(=O)c5ccccc5C4=O)cc3)sc2c1	-200
CCCNC(=O)c1noc2c1CCc1ccccc1-2	-119
SMILES	aSyn UTR act
CC1(C)CC(N=c2cc(-c3ccccc3)oc3ccc(Cl)cc23)CC(C)(C)N1	0
Nc1c(C(=O)Nc2ccc3c(c2)OCCO3)nnn1Cc1cccc(F)c1	-176.4
CCOC(=O)c1ccc(Nc2nc(C)cc(C)n2)cc1	-104
CCOc1ccc2cc(C(=O)NCc3ccccc3)c(=N)oc2c1	-102
O=c1oc2cc(Cl)ccc2n1CSc1nc2ccccc2s1	-164.7
Cc1cc(C)nc(SCC(=O)OCC(=O)Nc2nc3ccccc3s2)n1	-69.8
COC(=O)c1cccc(C(=O)Nc2ccc(C)cc2Br)n1	-155
CC(C)Cc1ccc(/C=C/C(=O)N2CCOCC2)cc1	-161
O=C1NC(=S)N/C1=C/c1ccc2ccccc2c1	-83.6
